This is a sample that favours compounds with a hit; in the whole collection about 11% have one here.
JMJD2A Tudor: qHTS Assay for Inhibitors of JMJD2A-Tudor Domain; Lysine-specific demethylase 4A (Homo sapiens), O75164; AlphaScreen JMJD2A-Tudor / H3K4me3 peptide binding; Potency, µM (highest dose often 114 µM), for inactives: at the highest dose activity change, negative = inhibition, actives largely listed as inhibitors; 390,000 compounds, 4.4% hits; AID 504339, 2011; further: on the % scale 0 is the no-effect control and ±100 the full control effect; nearly all actives have a fitted effect of over 50% in size
Target sequence (O75164 whole entry, looked up, the tested form may be a part): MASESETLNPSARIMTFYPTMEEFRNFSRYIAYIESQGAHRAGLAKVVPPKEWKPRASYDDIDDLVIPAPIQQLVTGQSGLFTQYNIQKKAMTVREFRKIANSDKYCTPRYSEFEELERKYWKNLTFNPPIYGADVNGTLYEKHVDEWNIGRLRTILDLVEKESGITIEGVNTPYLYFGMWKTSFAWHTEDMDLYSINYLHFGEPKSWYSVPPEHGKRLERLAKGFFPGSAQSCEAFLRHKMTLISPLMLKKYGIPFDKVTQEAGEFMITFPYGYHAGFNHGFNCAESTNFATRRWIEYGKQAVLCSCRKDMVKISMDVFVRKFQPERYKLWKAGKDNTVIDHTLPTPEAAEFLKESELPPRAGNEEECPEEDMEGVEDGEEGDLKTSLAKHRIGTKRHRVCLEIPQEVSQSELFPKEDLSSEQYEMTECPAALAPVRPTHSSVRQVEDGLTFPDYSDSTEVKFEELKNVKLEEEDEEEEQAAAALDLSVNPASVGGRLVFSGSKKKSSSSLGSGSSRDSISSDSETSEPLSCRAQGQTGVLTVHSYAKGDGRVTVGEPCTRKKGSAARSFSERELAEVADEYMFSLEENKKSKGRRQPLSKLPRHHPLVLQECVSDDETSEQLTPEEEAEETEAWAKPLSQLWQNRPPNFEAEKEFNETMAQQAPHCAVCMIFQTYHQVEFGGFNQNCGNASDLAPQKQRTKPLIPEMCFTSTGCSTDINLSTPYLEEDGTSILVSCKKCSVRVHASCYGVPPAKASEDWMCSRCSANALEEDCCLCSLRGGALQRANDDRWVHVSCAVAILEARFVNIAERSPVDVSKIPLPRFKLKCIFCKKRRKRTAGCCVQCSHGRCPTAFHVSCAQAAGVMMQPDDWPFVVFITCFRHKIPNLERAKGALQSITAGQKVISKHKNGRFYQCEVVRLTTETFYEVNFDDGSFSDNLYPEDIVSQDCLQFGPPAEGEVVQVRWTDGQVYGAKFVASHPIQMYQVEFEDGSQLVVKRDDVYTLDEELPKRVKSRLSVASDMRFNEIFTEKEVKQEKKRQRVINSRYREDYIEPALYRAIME
G9a block: qHTS Assay for Inhibitors of Histone Lysine Methyltransferase G9a; 350,000 compounds, 8.8% hits; Potency, µM (series often up to 102 µM), for the others: top-dose activity, negative = inhibition, actives largely listed as inhibitors; AID 504332, 2011; G9a H3K9 monomethylation, AlphaScreen, 2 h; further: on the % scale 0 is the no-effect control and ±100 the full control effect; nearly all actives have a fitted effect of over 75% in size
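G9a (20 nM) was preincubated 15 min with compound, then reacted 2 h at room temperature with 500 nM biotin-H3K9 peptide and 20 µM SAM. Monomethyl-H3K9 detected by AlphaScreen using anti-H3K9me1 antibody.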
PLK1 PBD inh: qHTS for Inhibitors of PLK1-PDB (polo-like kinase 1 - polo-box domain): Primary Screen; Potency, µM, inactives show max response, negative = inhibition, hits mostly inhibitors; Plk1 PBD binding of FITC phosphopeptide, fluorescence polarization; 360,000 compounds, 2.8% hits; further: series mostly up to about 57 µM; on the % scale 0 is the no-effect control and ±100 the full control effect; nearly all actives have a fitted effect of over 65% in size
HP1b chromo inh: HTS for Inhibitors of HP1-beta Chromodomain Interactions with Methylated Histone Tails; 390,000 compounds, 0.56% hits; Chromobox protein homolog 1 (Homo sapiens), P83916; Potency, µM (top dose mostly 114 µM), without a hit: at the highest dose activity change, negative = inhibition, most hits filed as inhibitors; AlphaScreen HP1-beta / biotin-H3K9me3 peptide binding; AID 540317, 2011; further: nearly all actives have a fitted effect of over 70% in size
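Compound inhibition of the preformed complex between 50 nM HP1-beta and 50 nM biotinylated H3K9me3 peptide was read by AlphaScreen. Buffer was PBS pH 7.4 with 0.01% Tween-20. Incubations ran 30 min at room temperature, with 10 ug/mL donor/acceptor beads.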
VDR inh: Inhibitors of the vitamin D receptor (VDR): qHTS | Vitamin D3 receptor (Homo sapiens), P11473 | VDR-SRC2-3 peptide fluorescence polarization, 2 h | Potency, µM, for the others: max response, negative = inhibition, most hits filed as inhibitors | 400,000 compounds, 0.93% hits | AID 504847, 2011; further: on the % scale 0 is the no-effect control and ±100 the full control effect
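The screen uses fluorescence polarization to detect compounds that interfere with recruitment of the SRC2-3 coactivator peptide to VDR; plates are read after 2 h at room temperature.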
BAZ2B inh: qHTS Assay for Inhibitors of BAZ2B | Bromodomain adjacent to zinc finger domain protein 2B (Homo sapiens), Q9UIF8 | AlphaScreen BAZ2B-H3K14Ac peptide displacement | Potency, µM (titrated, usually from 114 µM), without a hit: at the top dose activity change, negative = inhibition, usual class: inhibitors | 360,000 compounds, 4.4% hits; further: on the % scale 0 is the no-effect control and ±100 the full control effect; nearly all actives have a fitted effect of over 60% in size
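Protein-peptide AlphaScreen: BAZ2B 50 nM, b-H3K14Ac 50 nM, 1x PBS pH 7.4 + 0.01% Tween-20. Preincubation 30 min RT; cpd 30 min RT (top 110 uM); beads 20 min RT, light-protected.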
Numbers without * were called inactive; ? = inconclusive; nt = no result shown; [ ] = remark or other dose. The call rests on the fitted dose curve; in most records, active means well fitted curve in the direction sought with a large enough effect; inconclusive means small, poorly fitted or top-dose-only effect, or another doubt; inactive means no such curve, though single readings can be large; an effect the other way counts as inactive or inconclusive. Potency means the concentration at half of the fitted maximal effect.

SMILES | JMJD2A Tudor | G9a block | PLK1 PBD inh | HP1b chromo inh | VDR inh | BAZ2B inh
C/C(=N/NS(=O)(=O)c1ccc(C)c(C)c1)c1ccncc1 | -11% | -11%[0.501 µM] | -18% | 56% | -7% | -8%
CCOC(=O)C1CCN(C(c2cc3ccc(C)cc3[nH]c2=O)c2nnnn2C2CCCCC2)CC1 (stereo not drawn) | -18% | 22µM* | -8% | 7% | -1% | -5%
CCN(CC)C(=O)C1=C(C)N(Cc2ccc(OC)cc2)C(=O)C(CC(=O)NCCCN(C)C)C1 (stereo not drawn) | nt | nt | 3% | nt | nt | nt
Cc1cc(NC(=O)COC(=O)c2cc(S(=O)(=O)N3CCOCC3)ccc2N2CCCCC2)no1 | -17% | -24%[59 µM] | -2% | 5% | 8% | 4%
CCC12CCCN3CCc4c(n(c5ccccc45)C(O)(C(=O)OC)C1)C32 (stereo not drawn) | -30% | 50µM* | -16% | -3% | ? | -26%
CSc1ncc(C(=O)NCc2cccc(C)c2)c(-c2ccccc2)n1 | -17% | 4%[59 µM] | nt | 13% | 4% | -1%
CCOC(=O)c1cnn(-c2ccc(C(F)(F)F)cn2)c1N | -5% | 8%[59 µM] | -13% | 30% | -7% | -5%
O=C(NCC1CCN(Cc2ccccc2Cl)CC1)Nc1ccccc1F | -1% | 39% | 4% | 22% | -14% | 7%
CCn1cc(/C=C(\NC(=O)c2ccccc2Cl)C(=O)NCCCn2ccnc2)c2ccccc21 | ? | -32%[59 µM] | nt | 5% | 7% | ?
CCOC(=O)c1[nH]c2cc3c(cc2c1NC(=O)CN1CCN(CCO)CC1)OCO3 | -2% | -41% | 1% | 15% | 11% | -21%
O=C(CC1C(=O)NCCN1CC(c1ccccc1)c1ccccc1)NC1CC1 (stereo not drawn) | 3% | 45µM* | -11% | 41% | -3% | -10%
O=C1/C(=C/c2ccccn2)SC(=S)N1N1CCOCC1 | -8%[57.1 µM] | 56µM* | -9% | 17% | -16% | ?
S=C(Nc1ccc(Nc2ccccc2)cc1)NC1CCCCCC1 | 20µM* | 16µM* | ? | ? | 8% | 13µM*
CCCCOCCCNCc1cccn1CCN1CCOCC1 | 7.9µM* | ? | -7% | -24% | 3% | -36%
CCN(CC)CCOC(=O)c1ccc(NC(=O)c2ccc(Cl)c(S(=O)(=O)N3CCCCCC3)c2)cc1 | ? | ? | -14% | -5% | -1% | -38%
Clc1ccc(C=NN2CCCCCC2)cc1 | 35µM* | nt | -4% | -33% | -7% | nt
Cc1ccc(S(=O)(=O)Nc2cccc(C(=O)N3CCN(c4ccccc4O)CC3)c2)cc1F | -29% | 50µM* | -13% | -12% | -5% | -12%
CSc1ccc(OC2CCCCC2NS(=O)(=O)c2ccccc2)cc1 (stereo not drawn) | ? | -7%[59 µM] | 24µM* | -12% | -22% | -35%
CC(C)n1c(=S)[nH]c2scc(-c3cccs3)c2c1=O | ? | 28µM* | 27µM* | -15% | 8% | 50µM*
CS(=O)(=O)N1CCC[C@@]2(CCN(Cc3ccccc3)C2)C1 | nt | -14%[12.7 µM] | nt | nt | -12% | nt
CC(Sc1nc(N)cc(=O)[nH]1)C(=O)Nc1ccc(N2CCOCC2)cc1 (stereo not drawn) | nt | nt | -2% | nt | nt | nt
Cc1ccc(NC(=O)CSc2nc(-c3ccco3)nc3cc(=O)[nH]n23)c(Cl)c1 | ? | nt | -29% | 26% | -4% | 45µM*
CC1=C(c2ccc(C)c(C)c2)S(=O)(=O)N=C1N1CCC(C(=O)Nc2cccc(F)c2)CC1 | -15% | 3%[59 µM] | nt | ? | 3% | -6%
